Counter-ions that a name gives are not always drawn.
These compounds were tested on Staphylococcus aureus Sa2 (MRSA, cystic fibrosis isolate) (assay: growth reduction vs untreated control (OD550); higher = stronger antibacterial activity). Settings: 0.1 mM; 24 h.
Method: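 Single-dose screen of the MedChem Express Drug Repurposing Library (0.1 mM, 1% DMSO) against planktonic MRSA S. aureus Sa2 (CF isolate) in TSB in 96-well plates, 37 °C aerobic, 24 h. Assays were run in triplicate and repeated twice.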
With `O=c1[nH]c2ccccc2n1C1CCN(CCCC(c2ccc(F)cc2)c2ccc(F)cc2)CC1` [Pimozide] the growth reduction was 100%.
For `c1ccc2c(c1)Sc1ccccc1N2CC1CN2CCC1CC2` (stereo not drawn) [Mequitazine], the growth reduction was 99.3%.
Compound `C[S+]([O-])CCCCN=C=S` (stereo not drawn) [Sulforaphane] has a growth reduction of 97.9%.
Compound `Cc1cc2c(C(C)C)c(O)c(O)c(C=O)c2c(O)c1-c1c(C)cc2c(C(C)C)c(O)c(O)c(C=O)c2c1O` [Gossypol] has a growth reduction of 98.4%.
With `O=C(CNC(=O)c1ccc(C2=NOC(c3cc(Cl)cc(C(F)(F)F)c3)(C(F)(F)F)C2)c2ccccc12)NCC(F)(F)F` (stereo not drawn) [Afoxolaner] the growth reduction was 100%.
With `Cc1cc2c(C(C)C)c(O)c(O)c(C=O)c2c(O)c1-c1c(C)cc2c(C(C)C)c(O)c(O)c(C=O)c2c1O` [(R)-(-)-Gossypol acetic acid] the growth reduction was 96%.
In the case of `Fc1ccc(C(OCCN2CCN(CCCc3ccccc3)CC2)c2ccc(F)cc2)cc1` [Vanoxerine (dihydrochloride)], the growth reduction is reported as 100%.
`O=C(O)c1nn(Cc2ccc(Cl)cc2Cl)c2ccccc12` [Lonidamine] gave a growth reduction of 90.9%.
`CCNC1=Nc2ccc(Cl)cc2C(C)(c2ccccc2)O1` (stereo not drawn) [Etifoxine] was tested, and the growth reduction was 100%.
For `O=c1c2ccccc2[se]n1-c1ccccc1` [Ebselen], the growth reduction was 99.8%.
`CC[C@H](C)C1O[C@]2(C=C[C@@H]1C)C[C@@H]1C[C@@H](C/C=C(\C)[C@@H](O[C@H]3C[C@H](OC)[C@@H](O[C@H]4C[C@H](OC)[C@H](NC)[C@H](C)O4)[C@H](C)O3)[C@@H](C)/C=C/C=C3\CO[C@@H]4[C@H](O)C(C)=C[C@@H](C(=O)O1)[C@]34O)O2` (stereo partly drawn) [Emamectin (Benzoate)] showed a growth reduction of 98%.
`Cc1cc2c(C(C)C)c(O)c(O)c(C=O)c2c(O)c1-c1c(C)cc2c(C(C)C)c(O)c(O)c(C=O)c2c1O` [Gossypol (acetic acid)] was tested, and the growth reduction was 99.3%.
Compound `COc1cccc2c1cc([N+](=O)[O-])c1c(C(=O)O)cc3c(c12)OCO3` [Aristolochic acid A] has a growth reduction of 95.3%.
